This is part of a sample that, as a whole, favours compounds with a hit. Of some 83,000 tested, about 20% had one in any assay.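 Values shown are percent growth following 48 h exposure of cells in 96-well plates to a single concentration of compound; below 10 was considered active.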 Active and inactive are the calls of the source.
How the values were obtained:
Assay in all cases: NCI-60 one-dose screen, 48 h (100 = growth as untreated, 0 = no growth, -100 = all killed)
DU-145 prostate = conditions: 10 µM
K-562 leukemia = conditions: 10 µM
MALME-3M melanoma = conditions: 10 µM
MDA-MB-231 breast = conditions: 10 µM
RXF 393 renal = conditions: 10 µM
SF-268 CNS = conditions: 10 µM
SF-295 CNS = conditions: 10 µM
SF-539 CNS = conditions: 10 µM
UACC-257 melanoma = conditions: 10 µM
M14 melanoma = conditions: 10 µM
HCT-15 colon = conditions: 10 µM
HT29 colon = conditions: 10 µM
SNB-75 CNS = conditions: 10 µM
SNB-19 CNS = conditions: 10 µM
U251 CNS = conditions: 10 µM
SK-MEL-5 melanoma = conditions: 10 µM
UACC-62 melanoma = conditions: 10 µM unless noted
LOX IMVI melanoma = conditions: 10 µM
SK-MEL-28 melanoma = conditions: 10 µM
PC-3 prostate = conditions: 10 µM

Measured: growth

O=S(=O)(O)c1ccc(O)c2ccccc12
inactive: DU-145 prostate 115% | K-562 leukemia 104% | MALME-3M melanoma 127% | MDA-MB-231 breast 90.8% | RXF 393 renal 108% | SF-268 CNS 98.5% | SF-295 CNS 119% | SF-539 CNS 91.8% | UACC-257 melanoma 112% | M14 melanoma 79.4% | HCT-15 colon 113% | HT29 colon 110% | SNB-75 CNS 88.1% | SNB-19 CNS 97.8% | U251 CNS 107% | SK-MEL-5 melanoma 114% | UACC-62 melanoma 101% | LOX IMVI melanoma 92.7% | SK-MEL-28 melanoma 109%

O=[N+]([O-])c1ccccc1N=Nc1ccc(O)cc1O
inactive: DU-145 prostate 117% | K-562 leukemia 120% | MALME-3M melanoma 109% | MDA-MB-231 breast 119% | RXF 393 renal 121% | SF-268 CNS 118% | SF-295 CNS 107% | SF-539 CNS 113% | UACC-257 melanoma 103% | M14 melanoma 110% | HCT-15 colon 112% | HT29 colon 112% | SNB-75 CNS 91.5% | SNB-19 CNS 111% | U251 CNS 115% | SK-MEL-5 melanoma 106% | UACC-62 melanoma 124% | LOX IMVI melanoma 99.8% | SK-MEL-28 melanoma 121%

S=C1CCCCCN1
inactive: DU-145 prostate 110% | K-562 leukemia 107% | MALME-3M melanoma 107% | MDA-MB-231 breast 111% | RXF 393 renal 123% | SF-268 CNS 99.6% | SF-295 CNS 102% | SF-539 CNS 96.8% | UACC-257 melanoma 97.8% | M14 melanoma 105% | HCT-15 colon 100% | HT29 colon 108% | SNB-75 CNS 89.1% | SNB-19 CNS 99.1% | U251 CNS 111% | UACC-62 melanoma 100% | LOX IMVI melanoma 101% | SK-MEL-28 melanoma 105%

Cc1cc2nc(CO)[nH]c2cc1C
inactive: DU-145 prostate 104% | K-562 leukemia 111% | MALME-3M melanoma 144% | MDA-MB-231 breast 109% | RXF 393 renal 89.8% | SF-268 CNS 88.7% | SF-295 CNS 121% | SF-539 CNS 107% | UACC-257 melanoma 92% | M14 melanoma 107% | HCT-15 colon 107% | HT29 colon 102% | SNB-75 CNS 90.9% | SNB-19 CNS 98% | U251 CNS 108% | SK-MEL-5 melanoma 112% | UACC-62 melanoma 99.7% | LOX IMVI melanoma 110% | SK-MEL-28 melanoma 108%

O=C1Cc2ccccc2C(=O)O1
inactive: DU-145 prostate 129% | K-562 leukemia 106% | MALME-3M melanoma 122% | MDA-MB-231 breast 108% | RXF 393 renal 114% | SF-268 CNS 110% | SF-295 CNS 107% | SF-539 CNS 103% | UACC-257 melanoma 91.9% | M14 melanoma 98.7% | HCT-15 colon 110% | HT29 colon 109% | SNB-75 CNS 95.8% | SNB-19 CNS 103% | U251 CNS 104% | UACC-62 melanoma 106% | LOX IMVI melanoma 102% | SK-MEL-28 melanoma 106%

COc1ccccc1NC(=O)c1cc2cc(Br)ccc2cc1O
active: K-562 leukemia 7.54% | MALME-3M melanoma -1.45% | MDA-MB-231 breast 3.51% | SF-539 CNS 0.0916% | UACC-257 melanoma -21% | HCT-15 colon 7.97% | PC-3 prostate -35.3% | LOX IMVI melanoma 3.26%
inactive: DU-145 prostate 27% | RXF 393 renal 39% | SF-268 CNS 17.8% | SF-295 CNS 11.3% | M14 melanoma 19.6% | HT29 colon 72.8% | SNB-75 CNS 12.4% | SNB-19 CNS 27.3% | UACC-62 melanoma 24.3% | SK-MEL-28 melanoma 34.6%

COc1ccc(OC)c(/C=C2\CCc3ccccc3C2=O)c1
inactive: DU-145 prostate 55.5% | K-562 leukemia 18.3% | MALME-3M melanoma 63.4% | MDA-MB-231 breast 52.9% | RXF 393 renal 60.3% | SF-268 CNS 56.3% | SF-295 CNS 32% | SF-539 CNS 26% | UACC-257 melanoma 75.3% | M14 melanoma 15% | HCT-15 colon 24.3% | HT29 colon 12.8% | SNB-75 CNS 17.4% | SNB-19 CNS 38.6% | PC-3 prostate 47.6% | SK-MEL-5 melanoma 52.9% | UACC-62 melanoma 43.5% | LOX IMVI melanoma 35.6% | SK-MEL-28 melanoma 64.9%

Brc1cnc2ccccc2c1
inactive: DU-145 prostate 102% | K-562 leukemia 107% | MALME-3M melanoma 94.6% | MDA-MB-231 breast 113% | RXF 393 renal 121% | SF-268 CNS 97.2% | SF-295 CNS 101% | SF-539 CNS 103% | UACC-257 melanoma 103% | M14 melanoma 97.7% | HCT-15 colon 101% | HT29 colon 102% | SNB-75 CNS 106% | SNB-19 CNS 95.5% | U251 CNS 103% | SK-MEL-5 melanoma 106% | UACC-62 melanoma 93.4% | LOX IMVI melanoma 101% | SK-MEL-28 melanoma 113%

CSC(=N\N=C\c1ccc(N(C)C)cc1)/N=C/N(C)C
inactive: DU-145 prostate 117% | K-562 leukemia 111% | MALME-3M melanoma 104% | MDA-MB-231 breast 106% | RXF 393 renal 95.1% | SF-268 CNS 111% | SF-295 CNS 84.6% | SF-539 CNS 96% | UACC-257 melanoma 100% | M14 melanoma 104% | HCT-15 colon 96.1% | HT29 colon 113% | SNB-75 CNS 102% | SNB-19 CNS 100% | PC-3 prostate 106% | SK-MEL-5 melanoma 101% | UACC-62 melanoma 112% | SK-MEL-28 melanoma 111%

O=C(O)c1cccc([N+](=O)[O-])c1
inactive: DU-145 prostate 104% | K-562 leukemia 96% | MALME-3M melanoma 105% | MDA-MB-231 breast 102% | RXF 393 renal 117% | SF-268 CNS 100% | SF-295 CNS 94.9% | SF-539 CNS 103% | UACC-257 melanoma 107% | M14 melanoma 104% | HCT-15 colon 108% | HT29 colon 111% | SNB-75 CNS 94.3% | SNB-19 CNS 106% | U251 CNS 95.7% | PC-3 prostate 93.1% | UACC-62 melanoma 101% | LOX IMVI melanoma 99.2% | SK-MEL-28 melanoma 112%

COc1cc(C2NC(=O)C(C#N)=C(Nc3cccc(C)c3)S2)ccc1O (stereo not drawn)
active: UACC-257 melanoma -2.62%
inactive: DU-145 prostate 122% | K-562 leukemia 93.8% | MALME-3M melanoma 108% | MDA-MB-231 breast 99.2% | RXF 393 renal 103% | SF-268 CNS 109% | SF-295 CNS 101% | SF-539 CNS 90.4% | M14 melanoma 101% | HCT-15 colon 111% | HT29 colon 107% | SNB-75 CNS 89.6% | SNB-19 CNS 102% | PC-3 prostate 97.6% | SK-MEL-5 melanoma 101% | UACC-62 melanoma 97.8% | LOX IMVI melanoma 99.1% | SK-MEL-28 melanoma 103%

O=c1[nH]n(-c2ccccc2)c(=O)cc1Cl
inactive: DU-145 prostate 116% | K-562 leukemia 103% | MALME-3M melanoma 99.9% | MDA-MB-231 breast 97.2% | RXF 393 renal 113% | SF-268 CNS 101% | SF-295 CNS 114% | SF-539 CNS 97.7% | UACC-257 melanoma 97.1% | M14 melanoma 106% | HCT-15 colon 120% | HT29 colon 110% | SNB-75 CNS 95.2% | SNB-19 CNS 98.9% | PC-3 prostate 97.3% | SK-MEL-5 melanoma 102% | UACC-62 melanoma 87.3% | LOX IMVI melanoma 96% | SK-MEL-28 melanoma 117%

Cc1cc(C)cc(NCCC#N)c1
inactive: DU-145 prostate 114% | K-562 leukemia 102% | MALME-3M melanoma 164% | MDA-MB-231 breast 106% | RXF 393 renal 448% | SF-268 CNS 105% | SF-295 CNS 103% | SF-539 CNS 104% | UACC-257 melanoma 124% | M14 melanoma 117% | HCT-15 colon 106% | HT29 colon 105% | SNB-75 CNS 94.6% | SNB-19 CNS 96.5% | U251 CNS 105% | UACC-62 melanoma 105% | LOX IMVI melanoma 105% | SK-MEL-28 melanoma 108%

O=C(O)[C@@H]1[C@H]2C[C@H]3c4[nH]c5ccccc5c4CCN3C[C@@H]2CC[C@@H]1O
inactive: DU-145 prostate 106% | K-562 leukemia 129% | MALME-3M melanoma 66.1% | MDA-MB-231 breast 108% | RXF 393 renal 111% | SF-268 CNS 107% | SF-295 CNS 99.2% | SF-539 CNS 108% | UACC-257 melanoma 105% | M14 melanoma 91.5% | HCT-15 colon 106% | HT29 colon 103% | SNB-75 CNS 88.4% | SNB-19 CNS 111% | U251 CNS 114% | SK-MEL-5 melanoma 111% | UACC-62 melanoma 99.4% | LOX IMVI melanoma 103% | SK-MEL-28 melanoma 120%

CC(=O)Nc1ccc(NC(C)=O)c2c1C(=O)c1ccccc1C2=O
inactive: DU-145 prostate 96% | K-562 leukemia 91.4% | MALME-3M melanoma 86.1% | MDA-MB-231 breast 59.7% | RXF 393 renal 108% | SF-268 CNS 95.9% | SF-295 CNS 99.8% | SF-539 CNS 92.3% | UACC-257 melanoma 110% | M14 melanoma 101% | HCT-15 colon 86.1% | HT29 colon 99.7% | SNB-75 CNS 85.9% | SNB-19 CNS 111% | PC-3 prostate 81.9% | SK-MEL-5 melanoma 96.8% | UACC-62 melanoma 73.3% | LOX IMVI melanoma 86% | SK-MEL-28 melanoma 115%

CC(=O)OCC(=O)[C@@]1(O)CC[C@H]2[C@@H]3CC[C@@H]4C[C@H](O)CC[C@]4(C)[C@H]3C(=O)C[C@@]21C
inactive: DU-145 prostate 120% | K-562 leukemia 101% | MALME-3M melanoma 143% | MDA-MB-231 breast 103% | RXF 393 renal 94.8% | SF-268 CNS 102% | SF-295 CNS 104% | SF-539 CNS 100% | UACC-257 melanoma 101% | M14 melanoma 110% | HCT-15 colon 106% | HT29 colon 117% | SNB-75 CNS 88.6% | SNB-19 CNS 111% | PC-3 prostate 95.5% | SK-MEL-5 melanoma 97.1% | UACC-62 melanoma 103% | LOX IMVI melanoma 101% | SK-MEL-28 melanoma 121%

NCCC(=O)c1ccc(Cl)cc1
inactive: DU-145 prostate 108% | K-562 leukemia 98.1% | MALME-3M melanoma 109% | MDA-MB-231 breast 110% | RXF 393 renal 114% | SF-268 CNS 100% | SF-295 CNS 105% | SF-539 CNS 104% | UACC-257 melanoma 101% | M14 melanoma 102% | HCT-15 colon 107% | HT29 colon 106% | SNB-75 CNS 96.1% | U251 CNS 105% | PC-3 prostate 97.2% | SK-MEL-5 melanoma 99.5% | UACC-62 melanoma 112% | LOX IMVI melanoma 106% | SK-MEL-28 melanoma 109%

— PubChem BioAssay (NCI)
